The text below walks through data of PubChem BioAssay (NCI).

Structures are written as SMILES. Several values for one entry are separate records, joined by “and”; a condition that tells them apart may be missing. Identical values can stand only once. This is part of a sample that, as a whole, favours compounds with a hit. Of some 83,000 tested, about 20% had one in any assay.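 How to read the values: 0–100, growth inhibition (40 = 60% inhibited); 0, no net growth; -100 to 0, cell death (-40 = 40% of starting cells died; -100 = all dead).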 Activity calls are given as the source filed them. The calls were made as follows: active = growth percent below 10; inactive = the rest.

The assay has as its system HL-60(TB) leukemia. As to the kind of experiment: NCI-60 one-dose screen, 48 h (100 = growth as untreated, 0 = no growth, -100 = all killed). Particulars: 10 µM unless noted.
For `O=C1N/C(=N/O)S/C1=C/c1cn(-c2ccccc2)nc1-c1ccccc1`, the growth is 117% (inactive). As for `CC(C)(C(=O)c1cccnc1)c1cccnc1`, the growth is 99.5% (inactive) and 126% (inactive). Next, `CCN(CC)CCCNc1cccc2c(SCc3ccccc3)ccnc12`: -67.5% (active); `CC/C(=C(/c1ccc(Cl)cc1)c1ccc(OCCN2CCCC2)cc1)c1ccc(OC)cc1`: 65.1% (inactive). In the case of `Cn1c(SSc2ccc(-c3cccnc3)n2C)ccc1-c1cccnc1` it was 62.8% (inactive) and -32.2% (active). In the case of `NS(=O)(=O)c1cc2c(cc1Cl)NC(C(Cl)Cl)NS2(=O)=O` (stereo not given) it was 91.5% (inactive) and 105% (inactive).

As for `CC(=O)[C@@H]1CC[C@]2(C(N)=O)CC[C@]3(C)[C@H](CC[C@@H]4[C@@]5(C)CCC(=O)C(C)(C)[C@@H]5CC[C@]43C)[C@@H]12`, the growth was 89.7% (inactive).

In the case of `COc1cc(OC)cc(-c2ccc(-c3ccc(C(=N)N)cn3)o2)c1`, the growth is -65.7% (active). Turning to `C=C(C)[C@@H]1CC[C@]2(C(N)=O)CC[C@]3(C)[C@H](CC[C@@H]4[C@@]5(C)C/C(=C/c6cccnc6)C(=O)C(C)(C)[C@@H]5CC[C@]43C)[C@@H]12`, the growth is 3.16% [100 µM] (active).

Take `C=C[C@]1(C)C=C2C(=O)[C@@]3(O)OC(=O)[C@@]4(CCCC(C)(C)[C@H]34)[C@@]2(O)CC1`: the growth was -25% (active). Take `CCCCNC(=O)Oc1ccc(/C(=C(\C)c2ccc(OC)cc2)c2ccc(OCCN3CCCCC3)cc2)cc1`: the growth is 34.6% (inactive).

As for `COc1ccc(-c2n[nH]nc2-c2csc3ccccc23)cc1OC`, the growth was 10.1% (inactive). Consider `CCOc1ccc(-c2nonc2NC(=O)c2cccc(C)c2)cc1OCC`, for which the growth is 73% (inactive). In the case of `CCCc1ccnc(NS(=O)(=O)c2ccc(N)cc2)n1`, the growth is 24.7% (inactive). As for `O=C1C(SCCO)=C(SCCO)C(=O)N1c1ccc(-c2ccccc2)cc1`, the growth was -44.2% (active). Take `C/C=C\COc1cc(C)c(Cl)cc1Cl`: the growth was 105% (inactive). In the case of `CCOC(=O)c1sc(NS(=O)(=O)c2ccccc2)nc1C`, the growth was 153% (inactive).

As to `O=c1oc2cc(OS(=O)(=O)c3ccccc3)c(Cl)cc2c2c1CCCCCC2`, the growth was 87.6% (inactive). On to `NC(=S)N/N=C(\c1ccc(Br)cc1)C1CC1`, for which the growth was 65.6% (inactive) and 64.8% (inactive). Next, `O=C1C=CC(=O)N1c1ccccn1`: 55.7% (inactive). Consider `Cc1c[n+](Cc2ccc3ccccc3c2)cn1Cc1ccc2ccccc2c1`, for which the growth was -56.3% (active). As to `O=C1C2C3C=CC(O3)C2C(=O)N1Nc1ccccc1` (stereo not given), the growth is 102% (inactive). Regarding `Nc1nc(N)c2[nH]cnc2n1`, the growth was 87.5% (inactive). Next, `N#CC1=C(c2ccc(Cl)cc2)Nc2c(c(-c3ccc(Cl)cc3)nn2-c2ccccc2)C12C(=O)Nc1ccc(Cl)cc12` (stereo not given): 15.2% (inactive); `O=C1/C(=C\c2cn(-c3ccccc3)nc2-c2ccc(-c3cccs3)cc2)CCc2ccccc21`: 50.2% (inactive).

`N#CC1=C(N)Oc2ccc3ccccc3c2C1c1ccccc1` (stereo not given): the growth was 2.02% (active). Consider `O=C(CCN1C(=O)/C(=C/c2ccc(O)cc2)SC1=S)Nc1ccccc1`, for which the growth is 61.2% (inactive).

For `CCn1nc(-c2ccccn2)c2cccnc2c1=S`, the growth is 37.4% (inactive). Consider `NC1=NN(c2ccccc2)C(=O)/C1=C/c1ccc(Cl)cc1`, for which the growth was 104% (inactive).

Take `O=C(Nc1nc(-c2ccccc2Cl)cs1)c1cc(-c2ccccc2)nc2ccc(Cl)cc12`: the growth is -3.8% (active). `CSc1nc(NCCO)c(C#N)c(-c2cccc(N)c2)n1`: the growth is 96.1% (inactive). In the case of `Cn1cc(-c2csc(-c3cn(C(=O)OC(C)(C)C)c4ccc(Br)cc34)n2)c2ccnc(Cl)c21` it was 115% (inactive); in that of `COc1ccc(-n2nnc(C(=O)O)c2-c2cc(OC)c(OC)c(OC)c2)cc1`, 98.8% (inactive). In the case of `NCc1c(O)ccc2ccccc12` it was 102% (inactive); in that of `CC1CCN(S(=O)(=O)c2ccc(S(=O)(=O)N3CCCC(c4nc5c(nnn5Cc5cccc(Cl)c5)c(=O)[nH]4)C3)cc2)CC1` (stereo not given), 16.1% (inactive); in that of `CCCOCC(O)CNCCN` (stereo not given), 99.8% (inactive). In the case of `CC(C)(C)n1cc(-c2ccnc(NCCCNS(=O)(=O)c3ccc(F)cc3)c2)c(-c2cccc(F)c2)n1` it was 38.2% (inactive); in that of `Cc1ccc(-c2nnc(COc3ccc(-c4nnc(N)s4)cc3)o2)cc1`, 96.4% (inactive). In the case of `CC[C@@H]1NC(=O)[C@@H]2CCCCN2C(=O)[C@@H]2CCCN2C(=O)[C@@H](NC(=O)[C@H](Cc2cc(F)cc(F)c2)NC(=O)Nc2ccc(C3CC3)cc2F)[C@H](C)OC(=O)[C@@H]2C[C@@H](C)CN2C1=O`, the growth was 5.69% (active). Next, `COC(=O)c1ccc2[nH]c(O)c(C(=Nc3ccc(N(C)C(=O)CN4CCN(C)CC4)cc3)c3ccc(C)cc3)c2c1`: -55.7% (active).
